Cruzain noTriton = qHTS Assay for Promiscuous and Specific Inhibitors of Cruzain (without detergent); purified cruzain, Z-FR-AMC fluorescence, no detergent; Potency, µM, for inactives: max response, negative = inhibition, usual class: inhibitors; 200,000 tested, 2.3% active; AID 1476, 2009;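 note: plate controls were enzyme without inhibitor for no effect and buffer without enzyme for full effect; nearly all actives have a fitted effect of over 40% in size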
Target sequence (P25779 123-467 limits assumed): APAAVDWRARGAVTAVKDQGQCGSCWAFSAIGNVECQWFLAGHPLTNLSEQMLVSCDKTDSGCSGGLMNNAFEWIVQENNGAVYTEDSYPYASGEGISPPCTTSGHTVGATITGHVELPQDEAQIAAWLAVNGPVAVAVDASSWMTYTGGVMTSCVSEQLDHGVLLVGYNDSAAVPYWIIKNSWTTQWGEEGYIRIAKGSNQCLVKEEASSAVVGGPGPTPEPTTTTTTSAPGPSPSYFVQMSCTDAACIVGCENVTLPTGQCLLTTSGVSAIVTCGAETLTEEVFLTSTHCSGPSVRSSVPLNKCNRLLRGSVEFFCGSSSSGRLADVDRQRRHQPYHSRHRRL
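Purified cruzain at 1.5 nM, pre-incubated 15 min with compound at room temperature in 100 mM sodium acetate pH 5.5, 5 mM DTT, 0.00005% Triton X-100. Reaction started with 2 uM Z-FR-AMC; AMC fluorescence increase over 60 s gives rate.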
Cruzain inh Det = qHTS Assay for Promiscuous and Specific Inhibitors of Cruzain (with detergent). 200,000 tested, 0.43% active. Cruzipain (Trypanosoma cruzi), P25779. Potency, µM, for the others: max response, negative = inhibition, most hits filed as inhibitors. purified cruzain, Z-FR-AMC fluorescence, 0.01% Triton;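 note: plate controls were neutral wells for no effect and buffer without enzyme for full effect; nearly all actives have a fitted effect of over 40% in size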
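Compounds were screened in titration against cruzain (1.5 nM) with 0.01% Triton X-100 to counter colloidal aggregation. Activity was the AMC fluorescence increase over 60 s after adding 2 uM Z-FR-AMC at pH 5.5.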
* marks the source's active call; other numbers are inactive results; ? = inconclusive. Compounds with a hit are over-represented: about 2.5% of the library has one in this group of screens. Calls come from the whole dose curve; as a rule, active = well fitted curve in the direction sought with a large enough effect; inconclusive = small, poorly fitted or top-dose-only effect, or another doubt; inactive = no such curve, though single readings can be large; an effect the other way counts as inactive or inconclusive. Potency is the fitted concentration of half-maximal effect.

SMILES	Cruzain noTriton	Cruzain inh Det
COc1ccc(NC(=O)C2(S(=O)(=O)c3ccc(C)cc3)CC2)c(OC)c1	-13%	-5%
Cc1sc(NC(=O)c2cc3ccccc3oc2=O)c(C(=O)OC(C)C)c1-c1ccccc1	3.2µM*	-1%
COc1ccc(-c2c[n+]3c4n2CCCCC4=C(c2ccc(Br)cc2)C3)cc1	10µM*	-26%
O=C(CSc1oc(-c2ccco2)nc1S(=O)(=O)c1ccc(Br)cc1)c1ccc(Cl)cc1	20µM*	-5%
O=C(Cc1coc2ccc3ccccc3c12)N1CCc2ccccc21	13µM*	3%
CCCS(=O)(=O)c1ncc(Cl)c(C(=O)N(Cc2ccccc2)Cc2ccco2)n1	2%	-7%
CCOC(=O)c1c(NC(=O)CCCOc2ccc(C)cc2)sc2c1CCC(C)C2 (stereo unspecified)	3%	0%
COCCCn1c(-c2ccco2)nc2ccccc2c1=O	4%	-1%
COc1cc2c(cc1NS(=O)(=O)N1CCCC1)oc1ccccc12	14%	-8%
COc1ccc(-n2c(SCc3ccccc3F)nc3c([nH]c4ccccc43)c2=O)cc1OC	24%	-4%
CCn1c2ccccc2c2cc(NC(=O)C(C)Oc3ccccc3)ccc21 (stereo unspecified)	?	0%
COCc1cc(C)nc(OCC(=O)N/N=C/c2cc(C)n(-c3c(C)cccc3C)c2C)c1C#N	10%	-3%
CNc1oc(-c2ccccc2Cl)nc1P(=O)(c1ccccc1)c1ccccc1	?	-25%
Cc1cccc(N2CCn3c2nc2c3c(=O)n(CCCc3ccccc3)c(=O)n2C)c1	13%	-4%
CC1=Nc2cc(C(=O)NCc3ccccc3Cl)ccc2Sc2c(C)ccc(C)c21	32µM*	-4%
Cc1nn(-c2ccccc2)c(N2CCCC2)c1/C=N/NC(=S)Nc1cc(C(F)(F)F)ccc1Cl	10µM*	-4%
CCn1c(CCCNC(=O)c2ccc(F)cc2)nc2ccccc21	-7%	5%
Cc1ccc(NC(=O)Cn2nnc(C(=O)NCCc3ccccc3)c2N)cc1Cl	?	-4%
Cc1ccc(NC(=O)N(Cc2ccc3c(c2)OCO3)Cc2cc3cc4c(cc3[nH]c2=O)OCCO4)cc1	32µM*	2%
COCCNC(=O)C1(C)Oc2ccccc2NC1=O (stereo unspecified)	-2%	-4%
O=C(COc1cc(=O)n2c(n1)SCCC2)c1ccccc1	-1%	5%
CCn1c(C)c(C2=CCN(S(=O)(=O)c3ccc(C)cc3)CC2)c2ccccc21	?	-4%
O=C(N/N=C/c1cn(-c2ccccc2)nc1-c1ccc(F)cc1)c1ccc2c(c1)OCO2	?	3%
O=C(CN1CCc2ccccc21)Nc1ccc2c(c1)OCO2	13µM*	-2%
CCc1nn(CC(=O)NCCN(CC(C)C)CC(C)C)c(=O)c2cc3sc(C)cc3n12	-2%	0%
SMILES	Cruzain noTriton	Cruzain inh Det
Cc1ccn2c(Nc3c(C)cccc3C)c(-c3ccsc3)nc2c1	?	-13%
Cc1cnn(C(=S)NCc2ccc(Cl)cc2)c1	-28%	-29%
O=C(Nc1ccc(O)c(-c2nc3ccccc3o2)c1)c1ccco1	-9%	-1%
O=C(NCCCc1nc2ccccc2n1Cc1ccccc1)C1CCCCC1	-7%	-6%
O=C(COc1cc(O)c2c(=O)cc(-c3ccccc3)oc2c1)c1ccc(F)cc1	13µM*	-4%
CCN(CC)CCOC(=O)c1ccc(NC(=O)Cn2ncc3c([nH]c4ccc(C)cc43)c2=O)cc1	-3%	-4%
O=C1CSC(c2cn(-c3ccccc3)nc2-c2cc3ccccc3oc2=O)N1Cc1ccccc1 (stereo unspecified)	?	28µM*
Cc1ccc(-c2nnn(CC(=O)N3c4ccccc4CCc4ccccc43)n2)cc1	?	-4%
CCOC(=O)c1[nH]c2ccccc2c1NC(=O)c1ccccc1F	0%	-10%
COc1ccc(-c2c(C#N)c(SCC(=O)Nc3ccc(Br)cc3)nc(C)c2C(=O)Nc2ccccc2)cc1	10µM*	0%
CCOc1ccc(NC(=O)CSc2nc(=O)[nH]c3c2CCC3)cc1	-11%	1%
O=C(CN1C(=O)/C(=C\c2ccc(F)cc2)Oc2ccccc21)NCc1ccco1	25µM*	25µM*
COCCN1C(=O)C(CC(=O)Nc2ccc(C(=O)O)cc2)SC1=Nc1ccccc1 (stereo unspecified)	0%	0%
CC(C)Cc1nn2c(=O)cc(COC(=O)c3cccc(NC(=O)c4cccs4)c3)nc2s1	-2%	3%
CCOc1ccccc1NC(=O)c1cn(C2CCCC2)c(=O)c2c1c1ccccc1n2C	-9%	6%
CCCCOc1ccc(S(=O)(=O)NC(=O)NCc2ccc(OCCC)cc2)cc1	25µM*	0%
COc1ccc(-c2nnc(SCC(=O)Nc3cc(F)ccc3C)o2)cc1	2%	4%
O=C(Nc1ccc(-c2nc3ccccc3[nH]2)cc1)c1ccccc1NS(=O)(=O)c1ccc(F)cc1	16µM*	-8%
Cc1ccc(C)c(SCC(=O)Nc2cccc(S(=O)(=O)NC3=NCCCCC3)c2)c1	-2%	-5%
O=C(CSc1ncnc2scc(-c3ccc(F)cc3)c12)c1ccc2c(c1)OCCO2	?	-6%
Cc1cc(C)cc(OC(=O)c2cc(-c3ccc(Cl)cc3)on2)c1	-2%	0%
CCCOc1ccc(-c2c(C(=O)N/N=C/c3ccc(OC)cc3)nnn2-c2nonc2N)cc1	?	-8%
N#Cc1c(SCc2ccccc2)sc(C(=O)c2ccccc2)c1N	1%	-5%
COc1cc(NC(=O)N2CCC3(CC2)Nc2cc(F)ccc2-n2cccc23)cc(OC)c1OC	?	-7%
CCc1ccc(N2C(=O)CS(=O)(=O)C23C(=O)N(Cc2ccccc2F)c2ccccc23)cc1 (stereo unspecified)	3.2µM*	-5%
SMILES	Cruzain noTriton	Cruzain inh Det
COc1ccc(-c2nc(NC(=O)c3ccccc3)sc2-c2ccc([N+](=O)[O-])cc2)cc1	7.9µM*	-2%
Oc1c(C(c2ccccc2F)N2CCOCC2)sc2nc(-c3ccco3)nn12 (stereo unspecified)	-6%	-2%
CCSc1nnc(NC(=O)CN(C)S(=O)(=O)c2ccc(F)cc2)s1	-10%	-2%
CC(C(=O)NCc1ccccc1Cl)n1ccc2cc(S(=O)(=O)N3CCCCC3)ccc21 (stereo unspecified)	?	-5%
Cc1cccc(-n2c(C)cc(/C=C3/C(=N)N4C(c5ccccc5)=CSC4=NC3=O)c2C)c1	5µM*	-4%
COC(=O)CNC(c1ccccc1)c1cc(Br)ccc1NC(=O)c1cc(OC)c(OC)c(OC)c1 (stereo unspecified)	?	-7%
O=C(CN1CCCC(O)C1)N1c2ccccc2Sc2ccc(C(F)(F)F)cc21 (stereo unspecified)	-2%	3%
COc1cccc2cc(/C(C)=N/Nc3nc(-c4cc(C)ccc4C)cs3)c(=O)oc12	5µM*	-16%
CC1=C(C(=O)Nc2ccc(F)cc2)C(c2ccc(N(C)C)cc2)NC(=O)N1 (stereo unspecified)	1%	-1%
Cc1sc2ncnc(SCC(=O)c3ccc4c(c3)OCCO4)c2c1-c1ccccc1	32µM*	-2%
COc1cc(/C=C/c2nc(C#N)c(N3CCCCC3)o2)cc(OC)c1OC	22%	-9%
NNC(=O)c1ccc(COc2ccccc2)cc1	9%	-1%
CCOC(=O)C1=C(N)n2c(s/c(=C\c3ccco3)c2=O)=C(C(=O)OC(C)C)C1c1ccco1 (stereo unspecified)	10µM*	-8%
COc1ccccc1Cn1c(=O)c2ccccc2n2c(SCc3csc(C)n3)nnc12	3%	-3%
Cc1[nH]n(-c2ncc(-c3ccccc3)s2)c(=O)c1C(c1ccc(Cl)cc1)C(C#N)C#N (stereo unspecified)	13µM*	?
